From the supplement of paper PMC6411743
± gives the standard deviation of the averaged measurements. Targets with the largest changes are over-represented here; the source holds about 5,400 in all.

Molecular target: T1, UniProt Q8TD55|Q8TD55-2
T1 sequence (whole entry): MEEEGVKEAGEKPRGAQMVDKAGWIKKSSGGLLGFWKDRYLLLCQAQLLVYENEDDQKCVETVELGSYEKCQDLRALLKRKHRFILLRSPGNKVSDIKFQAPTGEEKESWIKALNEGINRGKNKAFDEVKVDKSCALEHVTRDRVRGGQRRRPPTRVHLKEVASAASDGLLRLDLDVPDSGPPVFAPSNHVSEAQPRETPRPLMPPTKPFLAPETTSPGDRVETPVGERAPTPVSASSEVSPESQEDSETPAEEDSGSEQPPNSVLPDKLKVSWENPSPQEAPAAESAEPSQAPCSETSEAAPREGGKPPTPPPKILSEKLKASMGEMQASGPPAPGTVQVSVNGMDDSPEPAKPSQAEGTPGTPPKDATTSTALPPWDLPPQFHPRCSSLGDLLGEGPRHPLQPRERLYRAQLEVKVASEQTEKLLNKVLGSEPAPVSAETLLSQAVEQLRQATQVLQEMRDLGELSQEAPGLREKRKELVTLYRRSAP
Assay: NP40-soluble protein abundance relative to vehicle (solubility fold change) (ratio); higher = more soluble protein in presence of GTP
Method: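 Solubility proteome profiling in Jurkat crude lysate. Lysate was treated with Mg-GTP (0.1-10 mM) for 10 min at room temperature and 3 min at 37 °C, then solubilised with 0.8% NP40 and benzonase, followed by ultracentrifugation. Proteins were quantified by TMT10 LC-MS/MS; the value is the NP40-soluble abundance relative to the NP40-processed vehicle, from 3 independent experiments.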

Question: Which results are given for `Nc1nc2c(ncn2[C@@H]2O[C@H](COP(=O)(O)OP(=O)(O)OP(=O)(O)O)[C@@H](O)[C@H]2O)c(=O)[nH]1` [guanosine triphosphate]?
Answer: NP40-soluble protein abundance (concentration: 0.1mM): 1.07 ± 0.12; NP40-soluble protein abundance (concentration: 0.5mM): 0.933 ± 0.0094; NP40-soluble protein abundance (concentration: 1mM): 1.12 ± 0.072; NP40-soluble protein abundance (concentration: 2mM): 0.933 ± 0.018; NP40-soluble protein abundance (concentration: 4mM): 0.96 ± 0.072; NP40-soluble protein abundance (concentration: 6mM): 0.918 ± 0.046; NP40-soluble protein abundance (concentration: 8mM): 0.943 ± 0.13; NP40-soluble protein abundance (concentration: 10mM): 1.03 ± 0.097
